Screening results as filed in PubChem.
G9a inh – G9a (human) methyltransferase inhibition | G9a H3K9 monomethylation, AlphaScreen, 2 h | Potency, µM (series often up to 102 µM), without a hit: top-dose activity, negative = inhibition, hits mostly inhibitors | hit rate 8.8% among 350,000; note: % is set by controls: 0 for no effect and ±100 for the full control effect; nearly all actives have a fitted effect of over 75% in size
Target sequence (Q96KQ7 913-1193 limits assumed): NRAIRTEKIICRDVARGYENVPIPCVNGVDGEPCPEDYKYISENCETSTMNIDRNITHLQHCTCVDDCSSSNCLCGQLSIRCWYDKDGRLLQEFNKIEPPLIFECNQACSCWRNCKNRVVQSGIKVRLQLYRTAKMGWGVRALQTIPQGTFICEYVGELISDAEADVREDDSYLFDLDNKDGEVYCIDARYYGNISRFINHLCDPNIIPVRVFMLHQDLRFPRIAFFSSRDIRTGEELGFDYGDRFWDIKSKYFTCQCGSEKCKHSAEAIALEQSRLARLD
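Step 1: enzyme (final 20 nM) with compound, 15 min RT. Step 2: substrate peptide 500 nM and SAM 20 uM, 2 h RT. Step 3: anti-H3K9me1 antibody and AlphaScreen beads, 10 min, then plate read.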
PLK1 PBD block – blocks phosphopeptide binding to human PLK1 polo-box domain. P53350. hit rate 2.8% among 360,000. Plk1 PBD binding of FITC phosphopeptide, fluorescence polarization. Potency, µM, for the others: max response, negative = inhibition, usual class: inhibitors; note: series mostly up to about 57 µM; % is set by controls: 0 for no effect and ±100 for the full control effect; nearly all actives have a fitted effect of over 65% in size
HP1b chromo inh – HP1-beta chromodomain-methylated histone interaction inhibition | AID 540317 | P83916 | Potency, µM (titrated, usually from 114 µM), for the others: top-dose activity change, negative = inhibition, most hits filed as inhibitors | AlphaScreen HP1-beta / biotin-H3K9me3 peptide binding | hit rate 0.56% among 390,000; note: nearly all actives have a fitted effect of over 70% in size
Target sequence (P83916 whole entry, looked up): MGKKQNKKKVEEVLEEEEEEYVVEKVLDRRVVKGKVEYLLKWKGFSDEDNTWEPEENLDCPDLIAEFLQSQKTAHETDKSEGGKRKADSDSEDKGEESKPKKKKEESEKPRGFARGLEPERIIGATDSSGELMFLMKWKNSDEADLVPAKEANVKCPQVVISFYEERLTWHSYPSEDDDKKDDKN
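AlphaScreen: HP1-beta (50 nM) preformed 30 min with biotin-H3(1-18)K9me3 peptide (50 nM) in PBS pH 7.4, 0.01% Tween-20. Compound added for 30 min at RT, then streptavidin donor/nickel chelate acceptor beads (10 ug/mL) for 30 min.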
BAZ2B inh – BAZ2B (human) inhibition; Q9UIF8; AlphaScreen BAZ2B-H3K14Ac peptide displacement; Potency, µM (doses to about 114 µM), for the others: at the highest dose activity change, negative = inhibition, actives largely listed as inhibitors; hit rate 4.4% among 360,000; note: % is set by controls: 0 for no effect and ±100 for the full control effect; nearly all actives have a fitted effect of over 60% in size
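Inhibition is scored as reduced AlphaScreen emission. The BAZ2B/b-H3(5-23)K14Ac complex (50 nM each) in PBS pH 7.4, 0.01% Tween-20 meets compound (up to 110 uM) for 30 min at RT before bead addition.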
JMJD2A Tudor inh – inhibitors of human JMJD2A Tudor domain; O75164; AlphaScreen JMJD2A-Tudor / H3K4me3 peptide binding; Potency, µM (doses to about 114 µM), for the others: at the top dose activity change, negative = inhibition, usual class: inhibitors; hit rate 4.4% among 390,000; AID 504339; note: % is set by controls: 0 for no effect and ±100 for the full control effect; nearly all actives have a fitted effect of over 50% in size
Sfp PPTase inh – Sfp phosphopantetheinyl transferase inhibition; hit rate 3.5% among 310,000; AID 1490; Potency, µM, without a hit: largest response in the series, negative = inhibition, most hits filed as inhibitors; Q9F4F7; Biochemical Sfp PPTase activity, qHTS;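 note: the enzyme is Sfp with the accession as filed and its product quenches rhodamine fluorescence; 0% = enzyme reaction without inhibitor and -100% = no enzyme wells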
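Compounds were incubated with enzyme (final 15 nM) for 15 min at room temperature before substrate addition started the reaction. Fluorescence at 525 nm excitation, 598 nm emission was recorded immediately and after 30 minutes.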
Starred values were filed as active, the others as inactive; i = inactive; ? = inconclusive; / = not tested or not shown; ! = a repeat was not active; [ ] = another dose, or the depositor's remark. Rows were chosen to be rich in hits. Some 12% of all compounds tested hit in one or more screens of this group. Calls come from the whole dose curve; as a rule, active = well fitted curve in the direction sought with a large enough effect; inconclusive = small, poorly fitted or top-dose-only effect, or another doubt; inactive = no such curve, though single readings can be large; an effect the other way counts as inactive or inconclusive. Potency is the fitted concentration of half-maximal effect.

SMILES | G9a inh | PLK1 PBD block | HP1b chromo inh | BAZ2B inh | JMJD2A Tudor inh | Sfp PPTase inh
COc1ccc(/C=C2\SC(N)=NC2=O)cc1 | 3% | -11% | 57% | -13% | -10% | 8%
CCOC(=O)c1c(C)cc(O)c(C=O)c1O | -17%[2.33 µM] | / | / | / | / | -5%
COc1ccc(-c2nc3ccccc3o2)cc1NC(=O)c1cccc2c(Cl)cccc12 | 0%[59 µM] | / | 21% | -12% | -10% | /
CCOCCCN1C(=O)c2[nH]nc(-c3ccccc3O)c2C1c1ccc(CC)cc1 (stereo not given) | -11%[59 µM] | / | 21% | -12% | ? | /
Cc1nc2cnc(Oc3ccccc3)nc2n(CCC#N)c1=O | 4%[12.7 µM] | / | / | / | / | 5%
Cc1cc(N)c2ccccc2[n+]1CCCCCCCCCCCCCC[n+]1c(C)cc(N)c2ccccc21 | 0.4µM* | / | / | / | / | /
COC(=O)C1=C(C)N(Cc2ccccc2)C(=NCC2CC2)N[C@H]1c1ccc(Br)cc1 | / | / | / | ? | / | 56µM*
Cc1ccccc1NC(=S)/C(=C(\[O-])c1ccc(C)c([N+](=O)[O-])c1)[n+]1ccccc1 | ? | -10% | -12% | ? | -35% | -19%
CC(C)C(=O)OCC(=O)[C@@]12OC(C3CCCCC3)O[C@@H]1CC1C3CCC4=CC(=O)C=C[C@]4(C)C3[C@@H](O)C[C@@]12C (stereo not given in full) | -3%[12.7 µM] | / | / | / | / | 12%
CCOC(=O)c1c(NC(=O)Cn2cnc([N+](=O)[O-])n2)sc2c1CCC(C)C2 (stereo not given) | 3%[0.501 µM] | -6% | 20% | -32% | -6%[57.1 µM] | 1%
COc1ccc(-c2cc(C3CCN(c4ccc(C(C)=O)cc4[N+](=O)[O-])CC3)[nH]n2)cc1 | 24%[0.0925 µM] | -6% | -15% | ? | ? | -8%
Cc1cnc(C)c(Nc2nc(C(N)Cc3ccc(C(F)(F)F)cc3)cs2)n1 (stereo not given) | / | -12% | / | / | / | /
Oc1c(C(Nc2cccc(C(F)(F)F)c2)c2cccnc2)ccc2cccnc12 (stereo not given) | 8.9µM* | -21% | ? | 20µM* | 56µM* | ?
CC(=O)c1ccc(NS(=O)(=O)c2ccc(-n3cccn3)cc2)cc1 | -28%[59 µM] | / | 26% | -9% | -3% | /
Cc1ccc(S(=O)(=O)N2CCOCC2)cc1NC(=O)CNC1CCCC1 | / | 4% | -25% | -23% | 5µM* | -29%
COCCSc1ccccc1C(=O)NCCCn1ccnc1 | ? | ? | -8% | -2% | ? | 45µM*
O=C(NC1CCCCC1)N(CCN1CCCC1)Cc1cc2cc3c(cc2[nH]c1=O)OCCO3 | 40µM* | -2% | 17% | 8% | -29% | -2%
CCN(CC)CCN1C(=O)C(=O)/C(=C(/O)c2ccc(F)cc2)C1c1cccnc1 (stereo not given) | 25µM* | ? | 30% | -9% | -14% | 2%
CC1CCC(NC(=O)CCNC(=O)c2ccc(Br)cc2)CC1 (stereo not given) | -39% | -4% | 27% | -4% | -13% | /
O=C(CCc1nnc(C2(c3ccc(Cl)cc3)CCC2)o1)N1CCCC(O)C1 (stereo not given) | 18% | -8% | 20% | -24% | 1% | -1%
CC(C)OC(=O)C(C(=O)C(F)(F)F)c1cc(NS(=O)(=O)c2ccc3ccccc3c2)c2ccccc2c1O (stereo not given) | 32µM* | ? | ? | -36% | 35µM* | 56µM*
O=C(CN1C(=O)NC2(CCCCC2)C1=O)N1CCOCC1 | 3%[59 µM] | -8% | 27% | 13% | -1% | /
COC(=O)Nc1ccc(=O)n(Cc2c(Cl)cccc2Cl)c1 | 71µM* | -10% | 10% | -24% | -12% | -10%
O=C(Cc1csc(-c2cccc(Cl)c2)n1)Nc1cccc(S(=O)(=O)NC2=NCCC2)c1 | 14µM* | -2% | 16% | 0% | -24% | /
Cc1cc(=O)c(C(=O)O)cn1Nc1ccc(Cl)cc1 | ? | -12% | 40% | -10% | -27% | 8%
SMILES | G9a inh | PLK1 PBD block | HP1b chromo inh | BAZ2B inh | JMJD2A Tudor inh | Sfp PPTase inh
COc1ccc(NC2CCCN(C(=O)CCc3cn[nH]c3)C2)cc1 (stereo not given) | -7% | 3% | 9% | -29% | -25% | 8%
O=C(CN1CCN(C(=O)c2ccco2)CC1)Nc1ccc2c(c1)OCCO2 | 50µM* | -8% | 26% | -27% | -3% | 5%
C#CCOCCOCCOCCNc1nc(N2CCN(C(=O)[C@H](Cc3cc4ccccc4[nH]3)n3cc([C@@H](N)C(C)CC)nn3)CC2)nc(N2CCN(C(=O)[C@H](Cc3cc4ccccc4[nH]3)n3cc([C@@H](N)CC(C)C)nn3)CC2)n1 (stereo not given in full) | ? | / | / | 35µM* | / | ?
CSc1nsc(SC)c1NC(=O)Nc1ccccc1C | -28% | -29% | 25% | -12% | -5%[11.4 µM] | -3%
COc1cc(/C=C2\SC(c3ccc(C)cc3)=NC2=O)ccc1O | 11µM* | -24% | ? | 22µM* | 28µM* | 22µM*
CC[n+]1c(/C=C2/C=C(C)CC(C)(C)C2)sc2ccc(OC)cc21 | -37%[12.7 µM] | 21µM* | 20µM* | 56µM* | 50µM* | 14µM*
N=C1c2c(cc(=O)n3c2[nH]c2ccccc23)CN1CCN1CCOCC1 | 35µM* | 0% | 10% | / | -17% | 3%
CC(C)C(OC(=O)c1cccs1)C(=O)NCc1ccco1 (stereo not given) | 0%[12.7 µM] | -7% | 18% | 0% | -19% | -23%
CC(C)(C)SCCNS(=O)(=O)c1ccc(Cl)cc1 | 36%[12.7 µM] | ? | -14% | -1% | 18µM* | 9%
COc1cccc(N2CCN(C(=O)c3ccc(CS(=O)c4ccc(Cl)cc4)o3)CC2)c1 (stereo not given) | -20% | -17% | -4%[57 µM] | ? | -35% | 2%
OCCNCCSc1nc(C2CCCCC2)n(-c2ccccc2Cl)n1 | ? | -12% | -11% | ? | 0.89µM* | -24%
O=C(NCCO)C1CCN(S(=O)(=O)c2ccc(F)cc2)CC1 | -1%[59 µM] | -3% | 24% | 2% | -11% | 3%
COc1ccc2[nH]c3c(c2c1)CCNC3c1ccc([N+](=O)[O-])o1 (stereo not given) | 32µM* | ? | -9% | ? | 50µM* | 50µM*
O=C(NCCCc1nc2ccccc2n1Cc1ccc(Cl)cc1Cl)c1ccco1 | -32%[59 µM] | / | 5% | ? | -17% | /
COc1ccc(-n2c(COc3ccc(Cl)cc3Cl)n[nH]c2=S)cc1 | / | -5% | / | / | / | /
CC(C)c1nc(N2CCN(C(=O)c3ccccc3)CC2)c(C#N)c2c1COC(C)(C)C2 | ? | -3% | 13% | -30% | -36% | -22%
CN(C(=O)c1ccc2c(=O)n3c(nc2c1)CCCCC3)c1cccc(Cl)c1 | 18% | -4% | 9% | 4% | -11% | 19%
Cc1cc(F)ccc1NC(=O)CCc1c(C)nn(-c2ccc(N3CCCCC3)nn2)c1C | ? | 21µM* | 3% | -36%[57.1 µM] | ? | 15%
COc1ccc(N(CC(=O)N2CCCCCC2)S(C)(=O)=O)cc1Cl | / | -4% | 32% | 23% | -14% | 14%
CC(C)(C)NC(=O)NC(=O)CSc1ccc(S(=O)(=O)N2CCOCC2)cn1 | 5.6µM* | ? | -13% | 16% | 79µM* | /
